Laboratory results published in PubChem BioAssay AID1851 (National Center for Advancing Translational Sciences (NCATS), 2009).
The campaign covered roughly 16,000 compounds. About 5,800 (36%) were called active. Inconclusive results (about 23%) are left out. The list shows a part of the results. A number with no mark means an inactive call. Calls come from the whole dose curve; as a rule, active = well fitted curve in the direction sought with a large enough effect; inconclusive = small, poorly fitted or top-dose-only effect, or effect the other way; inactive = no such curve, though single readings can be large or run the other way.
% is set by controls: 0 for no effect and ±100 for the full control effect.

These molecules were tested against Cytochrome P450 2C19 (Homo sapiens) (UniProt P33261) (assay: Cytochrome panel assay with activity outcomes). Details: recombinant CYP, pro-luciferin dealkylation, luminescence, p450-cyp2c19; series mostly up to 57.1 µM; activity, negative = inhibition: at the top concentration.
Chain of Cytochrome P450 2C19 (Homo sapiens) (P33261 whole entry, looked up): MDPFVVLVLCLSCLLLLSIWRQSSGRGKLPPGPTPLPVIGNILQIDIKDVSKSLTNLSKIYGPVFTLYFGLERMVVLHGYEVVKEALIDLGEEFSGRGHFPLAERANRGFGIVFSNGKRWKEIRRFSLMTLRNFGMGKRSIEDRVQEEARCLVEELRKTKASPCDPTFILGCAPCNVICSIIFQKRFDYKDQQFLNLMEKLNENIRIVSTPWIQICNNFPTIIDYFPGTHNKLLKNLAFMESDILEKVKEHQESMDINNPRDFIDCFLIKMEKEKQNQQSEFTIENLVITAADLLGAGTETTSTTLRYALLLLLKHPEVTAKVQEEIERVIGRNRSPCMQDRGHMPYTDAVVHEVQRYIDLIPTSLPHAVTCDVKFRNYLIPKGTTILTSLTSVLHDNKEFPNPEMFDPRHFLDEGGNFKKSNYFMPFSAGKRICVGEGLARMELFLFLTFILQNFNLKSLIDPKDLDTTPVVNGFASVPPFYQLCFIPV
`CN1CCN(c2ccc([N+](=O)[O-])c(N/N=C3\CN4CCC3CC4)c2)CC1` was tested, and the AC50 was 7.08 µM (active).
`CN1CCCC2(CCN(C(=O)c3ccncc3)CC2)C1` was tested, and the “activity, negative = inhibition” value was -44.1%.
For `C[C@]12CC[C@H](O)C[C@@H]1CC[C@H]1[C@H]2CC[C@]2(C)[C@H](C(=O)CO)CC[C@@H]12`, the “activity, negative = inhibition” value was -19.9%.
With `CN1[C@H]2CC(=O)C[C@@H]1[C@@H](O)C2` the “activity, negative = inhibition” value was 8.15% [at 25.6 µM].
With `CC(=O)NCCc1c[nH]c2ccccc12` the AC50 was 10 µM (active).
For `CC(C)c1ccc(C(c2c(O)c3ccccc3oc2=O)c2c(O)c3ccccc3oc2=O)cc1`, the activity, negative = inhibition was -40.6% [at 11.4 µM].
`N[C@H](CCC(=O)N[C@H](CSN=O)C(=O)NCC(=O)O)C(=O)O` was tested, and the AC50 was 1.58 µM (active).
`CCN1C[C@]2(C)CC[C@@H](O)[C@]34[C@@H]5CC6[C@@H](OC)C[C@@](O)([C@H]5[C@@H]6O)[C@@H](C[C@@H]23)[C@H]14` was tested, and the “activity, negative = inhibition” value was 21.5%.
With `Cc1cc(OCC(=O)OC(C)C)c2c3c(c(=O)oc2c1)CCCC3` the AC50 was 3.55 µM (active).
For `CC1CN=C(Nc2cccc3ccccc23)S1` (stereo not given), the AC50 was 3.98 µM (active).
For `N[C@@H](CP(=O)(O)O)C(=O)O`, the activity, negative = inhibition was 9.32% [at 11.4 µM].
With `C[N+]1(C)CCO[C@](O)(c2ccc(-c3ccc([C@]4(O)C[N+](C)(C)CCO4)cc3)cc2)C1` the “activity, negative = inhibition” value was 23.6% [at 25.6 µM].
`C[N+](C)(C)CCCCCCCCCC[N+](C)(C)C` was tested, and the “activity, negative = inhibition” value was 4.81% [at 25.6 µM].
`CCCN1CCC[C@H](c2cccc(C#N)c2)C1` was tested, and the “activity, negative = inhibition” value was 20.2%.
In the case of `CCOC(=O)c1[nH]c(C)c(C(=O)N2CCC3(CC2)OCCO3)c1C`, the AC50 is reported as 5.01 µM (active).
With `O=C1C=CC(=O)c2c1ccc1c2ccc2ccccc21` the AC50 was 1.58 µM (active).
In the case of `O=C1c2ccccc2-c2cc([N+](=O)[O-])c([N+](=O)[O-])cc21`, the AC50 is reported as 0.398 µM (active).
In the case of `CN1CCN(c2ccc([N+](=O)[O-])c3[nH]o[n+](=O)c23)CC1`, the activity, negative = inhibition is reported as -37.2% [at 11.4 µM].
In the case of `C[C@@]12CC[C@@H]3c4ccc(O)cc4CC[C@H]3[C@H]1CC[C@H]2O`, the “activity, negative = inhibition” value is reported as -29.4% [at 25.6 µM].
For `COc1ccc2c(c1)[C@]13CCCC[C@@H]1[C@H](C2)NCC3`, the AC50 was “inactive”.
With `OC(c1ccccc1)(c1ccccc1)C1CCNCC1` the “activity, negative = inhibition” value was -28% [at 25.6 µM].
With `C[C@@]12CC[C@H]3[C@@H](CC[C@@H]4C[C@H]5S[C@H]5C[C@]43C)[C@H]1CC[C@H]2O` the AC50 was 0.0631 µM (active).
Work on `C[C@H]1CN(C2CCC(C#N)(c3ccc(F)cc3)CC2)CC[C@@]1(C(=O)O)c1ccccc1` (stereo not given in full) yielded an activity, negative = inhibition of -32.5% [at 25.6 µM].
In the case of `NO`, the “activity, negative = inhibition” value is reported as 2.63%.
For `CCCCc1ccc(-c2nc(NC(=O)C3C4CCC(O4)C3C(=O)O)sc2C)cc1` (stereo not given), the AC50 was 3.98 µM (active).
Molecule `CN(C)CC/C=C1\c2ccccc2Sc2ccc(Cl)cc21` has an activity, negative = inhibition of -17.3% [at 11.4 µM].
Molecule `COc1ccc2c(c1O)-c1c(OC)c(OC)cc3c1[C@H](C2)N(C)CC3` has an activity, negative = inhibition of -24.7% [at 25.6 µM].
In the case of `NC(=O)c1cc(N2CC2)c([N+](=O)[O-])cc1[N+](=O)[O-]`, the “activity, negative = inhibition” value is reported as -21%.
For `CC(C)C12CN3CC(C(C)C)(CN(C1)C3c1cccnc1)C2=O` (stereo not given), the AC50 was 14.1 µM (active).
For `O=C(O)[C@H]1[O][Sb][O][C@@H](C(=O)O)C1O` (stereo not given in full), the activity, negative = inhibition was 15.3% [at 11.4 µM].
In the case of `CN(C)C(=O)Oc1ccc[n+](C)c1`, the “activity, negative = inhibition” value is reported as 73.3%.
In the case of `C[C@H](N)c1cccc(Cl)c1Cl`, the AC50 is reported as “inactive”.
For `C[C@H]1CC[C@@]2(NC1)O[C@@H]1C[C@@H]3[C@@H]4CC=C5C[C@@H](O)CC[C@]5(C)[C@@H]4CC[C@]3(C)[C@H]1[C@@H]2C`, the activity, negative = inhibition was 15.9% [at 11.4 µM].
With `CCOP(=O)(OCC)C(NC(=O)C(Cl)Cl)C(Cl)(Cl)Cl` (stereo not given) the AC50 was 10 µM (active).
For `CN1CCN(c2cc(N3CCCC3)c([N+](=O)[O-])cc2F)CC1`, the AC50 was 7.94 µM (active).
For `O=C(Oc1ccccc1)N1CCC2(CCN(Cc3nccs3)CC2)CC1`, the “activity, negative = inhibition” value was -5.16%.
In the case of `CN1C(=O)C(=Cc2ccccc2Oc2ccc(Cl)c(F)c2)C(=O)N(C)C1=O`, the AC50 is reported as 3.55 µM (active).
With `O=C1C=C2C=C[C@H]3C[C@@]2(O1)[C@H]1CCCCN31` the AC50 was “inactive”.
In the case of `CC(=O)c1c(O)c(C)c(O)c(Cc2c(O)c3c(c(C(=O)/C=C\c4ccccc4)c2O)OC(C)(C)C=C3)c1O`, the AC50 is reported as “inactive”.
In the case of `C=CCN1C(=O)NC(=O)/C(=C/c2cccn2C)C1=O`, the “activity, negative = inhibition” value is reported as -26.7%.
With `CN(C)Cc1c[nH]c2ccccc12` the “activity, negative = inhibition” value was -31.4% [at 25.6 µM].
For `C[C@@]12CC[C@H]3[C@@H](CCC4=CC(=O)CC[C@]43C)[C@H]1CC[C@H]2C(=O)CO`, the “activity, negative = inhibition” value was -17.4% [at 25.6 µM].
With `CCN1C[C@]2(COC)CC[C@H](O)[C@@]34[C@@H]5C[C@H]6[C@@H](OC)[C@H]5[C@](O)(C[C@@H]6OC)[C@@](O)([C@@H](OC)[C@H]23)[C@@H]14` the “activity, negative = inhibition” value was 33.2% [at 25.6 µM].
With `O=[N+]([O-])O[C@H]1CO[C@H]2[C@H]1OC[C@@H]2O[N+](=O)[O-]` the “activity, negative = inhibition” value was 43.3% [at 25.6 µM].
In the case of `O=C(Nc1ccc(C(F)(F)F)cc1)c1cccn(Cc2ccc3c(c2)OC(F)(F)O3)c1=O`, the AC50 is reported as 3.16 µM (active).
For `c1csc(CN2CCC3(CCNCC3)CC2)n1`, the “activity, negative = inhibition” value was 43.8%.
`Cc1cc(C(C)(C)C)cc(C)c1CC1=NCCN1` was tested, and the “activity, negative = inhibition” value was -13.7%.
For `COc1c2c(cc3c1OCO3)CCN(C)C2`, the activity, negative = inhibition was -28.1% [at 25.6 µM].
With `COC(=O)Nc1nc2ccc(C(=O)c3cccs3)cc2[nH]1` the “activity, negative = inhibition” value was -1.51%.
Work on `CSCC[C@@H](N)P(C)(=O)O` yielded an activity, negative = inhibition of 29.3% [at 11.4 µM].
With `CCCC[N+]1(C)[C@@H]2CC(OC(=O)[C@@H](CO)c3ccccc3)C[C@H]1[C@H]1O[C@H]12` (stereo not given in full) the “activity, negative = inhibition” value was 17.9%.
`O=C1CS[C@@H](c2ccccc2Cl)c2cc(Cl)ccc2N1` was tested, and the AC50 was 25.1 µM (active).
`CC[C@H](Oc1ccc(Cl)cc1)C(=O)OC1C[C@H]2CC[C@@H](C1)N2C` (stereo not given in full) was tested, and the AC50 was 0.0158 µM (active).
In the case of `c1csc(CN2CC3(CCNCC3)C2)n1`, the “activity, negative = inhibition” value is reported as -22.8%.
For `CCN1CCN(S(=O)(=O)c2ccc(Cl)nc2)CC1`, the AC50 was “inactive”.
In the case of `COc1ccc(Cl)cc1NC(=O)NCCCl`, the AC50 is reported as 20 µM (active).
For `NC(N)=Nc1ccc2[nH]c3c(c2c1)C[C@]1(O)[C@@H]2Cc4ccc(O)c5c4[C@]1(CCN2CC1CC1)[C@H]3O5`, the “activity, negative = inhibition” value was 40.7%.
With `C[C@@]12CC[C@@H]3[C@@H](CC[C@H]4C[C@@H](O)CC[C@]43C)[C@H]1CC[C@@H]2c1cc(C(F)(F)F)n[nH]1` the AC50 was 2.51 µM (active).
`Cn1c(=O)c2[nH]cnc2n(C)c1=O` was tested, and the “activity, negative = inhibition” value was 24.9%.
For `O=C(O)[C@@H]1[C@H](C(=O)O)[C@]2(Cl)C(Cl)=C(Cl)[C@@]1(Cl)C2(Cl)Cl`, the activity, negative = inhibition was -2.94% [at 11.4 µM].
